PubChem BioAssay (NCI)
The panel holds about 79,000 compounds, 15% with a hit somewhere; the sample as a whole holds those more often. Values without a mark were called inactive. Activity calls are given as the source filed them. Cut-off read from the data, not from the text of the source: active = growth inhibition above about 70%; inactive = the rest.

Columns and labels:
[1] = NCI Yeast Anticancer Drug Screen. Data for the rad50 strain (AID 155);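 note: 0% = growth of vehicle-only cultures of the same strain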; settings: S. cerevisiae rad50 strain growth inhibition, stronger effect = higher value
How it was run: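 Readout: growth inhibition relative to vehicle-treated cultures. Compound exposure was carried out in a genetically defined yeast strain deficient in DNA damage repair.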

[2] = NCI Yeast Anticancer Drug Screen. Data for the mec2-1 strain (AID 157); settings: S. cerevisiae mec2-1 strain, stronger effect = higher value
How it was run: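 Readout is yeast growth inhibition, normalised to vehicle-treated controls, in the mec2-1 strain exposed to compound.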

[3] = NCI Yeast Anticancer Drug Screen. Data for the sgs1 mgt1 strain (AID 161);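 note: 0% = growth of cultures given vehicle only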; settings: S. cerevisiae sgs1 mgt1 strain, stronger effect = higher value
How it was run: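 Percent growth inhibition was derived by comparing compound-exposed mutant yeast with vehicle-exposed cultures. The strain carries alterations in DNA damage repair.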

[4] = NCI Yeast Anticancer Drug Screen. Data for the cln2 rad14 strain (AID 165);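 note: 0% = growth equal to vehicle treated cultures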; settings: S. cerevisiae cln2 rad14 strain, stronger effect = higher value
How it was run: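 Relative to vehicle controls, growth inhibition of compound-treated cln2 rad14 yeast was recorded.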

[5] = NCI Yeast Anticancer Drug Screen. Data for the bub3 strain (AID 167); settings: S. cerevisiae bub3 mutant strain, stronger effect = higher value
How it was run: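 Readout: yeast growth inhibition, expressed relative to vehicle-only wells. The test organism is a mutant strain from a panel with lesions in DNA repair or checkpoint genes.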

[6] = NCI Yeast Anticancer Drug Screen. Data for the mlh1 rad18 strain (AID 175); settings: S. cerevisiae mlh1 rad18 strain growth inhibition, stronger effect = higher value
How it was run: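 Test agents were incubated with a yeast strain of defined genotype (DNA damage repair defect). Inhibition of growth was derived by comparison with vehicle-exposed cultures.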

[7] = at 5.0 µM (retest, dose inferred, filed as 0.5)
[8] = at 50.0 µM (retest, dose inferred, filed as 5.0)

| SMILES | growth inhibition [1, 7] | growth inhibition [1, 8] | growth inhibition ([1]; at 50.0 µM) | growth inhibition [2, 7] | growth inhibition [2, 8] | growth inhibition ([2]; at 50.0 µM) | growth inhibition [3, 7] | growth inhibition [3, 8] | growth inhibition ([3]; at 50.0 µM) | growth inhibition [4, 7] | growth inhibition [4, 8] | growth inhibition ([4]; at 50.0 µM) | growth inhibition [5, 7] | growth inhibition [5, 8] | growth inhibition ([5]; at 50.0 µM) | growth inhibition [6, 7] | growth inhibition [6, 8] | growth inhibition ([6]; at 50.0 µM) |
| --- | --- | --- | --- | --- | --- | --- | --- | --- | --- | --- | --- | --- | --- | --- | --- | --- | --- | --- |
| CCCC[As](CCCC)SC1CCC2(C)C(=CCC3C4CCC(=O)C4(C)CCC32)C1 (configuration not stated) | 16% | 92% (active) | 95.7% (active) | 6% | 87% (active) | 83.6% (active) | 21% | 76% (active) | 97% (active) | 5% | 64% | 82.3% (active) | 3% | 87% (active) | 84% (active) | 13% | 88% (active) | 98.8% (active) |
| CCC[CH2][Sn]1([CH2]CCC)[O]C(=O)CN=Cc2ccccc2[O]1 | 88% (active) | 88% (active) | 88.5% (active) | 92% (active) | 92% (active) | 92% (active) | 85% (active) | 85% (active) | 90% (active) | 91% (active) | 91% (active) | 90.8% (active) | 90% (active) | 90% (active) | 89.9% (active) | 90% (active) | 90% (active) | 89.5% (active) |
| COc1ccc([As+](c2ccccc2)(c2ccccc2)c2ccccc2)cc1 | 82% (active) | 98% (active) | 99.1% (active) | 88% (active) | 99% (active) | 98.8% (active) | 93% (active) | 99% (active) | 98.7% (active) | 77% (active) | 98% (active) | 99% (active) | 95% (active) | 99% (active) | 99% (active) | 91% (active) | 98% (active) | 99% (active) |
| CC(=O)c1cc(CN(CCCl)CCCl)c(O)c(CN(CCCl)CCCl)c1O | 5% | 12% | 90.5% (active) | -13% | 14% | 77.7% (active) | 10% | 34% | 96.2% (active) | 4% | 6% | 63.1% | 3% | 6% | 78.6% (active) | -4% | 45% | 89.5% (active) |
| COc1cc(/C=C(/C)[N+](=O)[O-])c([N+](=O)[O-])cc1OC | 29% | 75% (active) | 88.3% (active) | 2% | 33% | 85.5% (active) | 14% | 65% | 71.7% (active) | 3% | 29% | 14.8% | 0% | 54% | 67% | 10% | 35% | 71.7% (active) |
| O=NN(CC(=O)O)c1ncccn1 | -1% | 0% | -6.25% | -3% | 0% | 1.45% | -2% | -3% | -8.05% | -6% | 1% | 36.7% | -2% | 0% | -13.4% | -1% | -2% | 29.4% |
| O=C(CCl)Nc1ccc(Cl)cc1 | 3% | 44% | 54.6% | 1% | 29% | 59.5% | -2% | 44% | 67.3% | -2% | 16% | 40.9% | 1% | 40% | 51.9% | 1% | 45% | 61.2% |
| O=C(N/N=C(/CCN1CCCC1)CC(c1ccccc1)c1c(O)c2ccccc2oc1=O)c1ccncc1 (configuration not stated) | 15% | 15% | 83.3% (active) | -4% | -4% | 80% (active) | -1% | -1% | 85.1% (active) | -1% | -1% | 82.3% (active) | 0% | 0% | 81.3% (active) | 14% | 14% | 81.2% (active) |
| COC(CNS(=O)(=O)c1ccccc1)[CH2][Hg][O]C(C)=O (configuration not stated) | 1% | -1% | 99.5% (active) | -3% | 13% | 98.8% (active) | -5% | 19% | 99.2% (active) | -4% | 6% | 99.1% (active) | 2% | 4% | 99.2% (active) | -2% | 11% | 99.2% (active) |
